High-throughput results from PubChem.
DT40 TDP1 no CPT – qHTS for Inhibitors of human tyrosyl-DNA phosphodiesterase 1 (TDP1): qHTS in cells in absence of CPT | DT40 Tdp1-/- hTDP1 cells, no CPT, ATP luminescence, 48 h | Potency, µM (doses to about 46.2 µM), for the others: at the highest dose activity change, negative = growth inhibition, actives largely listed as inhibitors | actives 15% (n = 420,000); note: potency is the fitted concentration of half-maximal effect; % is set by controls: 0 for no effect and ±100 for the full control effect; nearly all actives have a fitted effect of over 55% in size
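No-CPT arm: Tdp1-/-;hTDP1 DT40 cells (400/well) plus compounds, incubated ≥48 hr at 37 °C. Readout CellTiter-Glo luminescence.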
TDP1 cell CPT – qHTS for Inhibitors of human tyrosyl-DNA phosphodiesterase 1 (TDP1): qHTS in cells in presence of CPT; chicken DT40 Tdp1-/-;hTDP1 cells + 20 nM CPT, ATP luminescence, 48 h; Potency, µM (titrated, usually from 46.2 µM), for inactives: top-dose activity change, negative = growth inhibition, hits mostly inhibitors; actives 12% (n = 420,000); note: potency is the fitted concentration of half-maximal effect; % is set by controls: 0 for no effect and ±100 for the full control effect; nearly all actives have a fitted effect of over 55% in size
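Chicken DT40 Tdp1-/- cells complemented with human TDP1, 400 cells/well, exposed to compounds plus 20 nM camptothecin for at least 48 h at 37 C; viability read as ATP content by CellTiter-Glo luminescence.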
TDP1 inh – qHTS Assay for Inhibitors of Tyrosyl-DNA Phosphodiesterase (TDP1). recombinant TDP1, AlphaScreen DNA substrate cleavage. actives 0.28% (n = 350,000). Potency, µM (titrated, usually from 130 µM), without a hit: top-dose activity change, negative = inhibition, usual class: inhibitors. Tyrosyl-DNA phosphodiesterase 1 (Homo sapiens), Q9NUW8; note: potency is the fitted concentration of half-maximal effect; % is set by controls: 0 for no effect and ±100 for the full control effect; nearly all actives have a fitted effect of over 40% in size
Target sequence (Q9NUW8 whole entry, looked up): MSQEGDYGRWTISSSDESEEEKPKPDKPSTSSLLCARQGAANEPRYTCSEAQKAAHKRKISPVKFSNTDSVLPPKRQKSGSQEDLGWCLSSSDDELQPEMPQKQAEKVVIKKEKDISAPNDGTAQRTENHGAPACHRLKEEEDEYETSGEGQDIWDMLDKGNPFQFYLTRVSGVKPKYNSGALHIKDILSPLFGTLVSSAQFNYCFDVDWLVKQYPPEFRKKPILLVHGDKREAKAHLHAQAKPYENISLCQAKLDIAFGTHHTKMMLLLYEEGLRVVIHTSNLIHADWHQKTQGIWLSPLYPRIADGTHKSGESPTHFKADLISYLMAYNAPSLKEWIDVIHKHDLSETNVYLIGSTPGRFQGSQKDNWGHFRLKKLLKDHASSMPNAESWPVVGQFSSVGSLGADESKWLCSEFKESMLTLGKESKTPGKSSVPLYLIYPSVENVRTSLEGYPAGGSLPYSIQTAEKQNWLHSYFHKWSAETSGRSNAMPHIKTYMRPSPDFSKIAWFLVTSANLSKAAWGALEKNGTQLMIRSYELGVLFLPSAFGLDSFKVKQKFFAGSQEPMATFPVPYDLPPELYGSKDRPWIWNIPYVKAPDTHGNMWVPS
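E. coli-derived human Tdp1, 1 nM final. Cpd preinc 15 min RT; substrate 15 nM final, 5 min RT; AS bead mix 10 ug/ml final, 10 min RT. Signal loss = tyrosine-FITC cleavage. No-enzyme wells = max signal.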
IL-1B inflam inh – qHTS for Inhibitors of Inflammasome Signaling: IL-1-beta AlphaLISA Primary Screen. activity change, % at 57.5 µM. THP-1 LPS/ATP IL-1B secretion, AlphaLISA, 16 h; hits give low values. actives 4.7% (n = 360,000); in the data active = activity change below about -50%; inconclusive = mostly about -30% to -49%; note: % is set by controls: 0 for no effect and ±100 for the full control effect
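Secreted IL-1B measured by AlphaLISA bead assay after 16 h compound exposure of THP-1 cells; compounds (final up to 57.5 uM) added 1 h before LPS (250 ng/mL) and ATP (1.25 mM) stimulation; lower signal means less secretion.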
HepG2 viability – qHTS for Inhibitors of TGF-b: Cytotox Counterscreen. HepG2 CAGA-GFP viability, ATP luminescence, 18 h. Potency, µM (series often up to 46.1 µM), inactives show at the highest dose activity change, negative = cytotoxicity, usual class: cytotoxic. actives 0.76% (n = 410,000). AID 588856, 2011; note: potency is the fitted concentration of half-maximal effect
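CellTiter-Glo luminescence gave cytotoxicity after 18 hours at 37 degrees C. The cells were HepG2 CAGA-GFP in 1% FBS DMEM, stimulated with 500 pg/mL TGF-beta after compound addition. %Activity was normalised to no-cell wells (complete cell-killing) and DMSO (no toxicity), and curves were fitted and classified.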
TGFb inhibitor – qHTS for Inhibitors of TGF-b | HepG2 CAGA-GFP TGF-b/SMAD3 reporter, GFP fluorescence, 18 h; TGF-beta stimulated, 500 pg/mL final | Potency, µM (doses to about 46.1 µM), for inactives: at the top dose activity, negative = inhibition, usual class: inhibitors | actives 1.2% (n = 410,000) | AID 588855, 2011; note: potency is the fitted concentration of half-maximal effect; % is set by controls: 0 for no effect and ±100 for the full control effect; nearly all actives have a fitted effect of over 65% in size
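Inhibition was scored as loss of TGF-beta-induced (500 pg/mL final, 18 hours, 37 degrees C) GFP in HEPG2 cells carrying a CAGA-GFP reporter, in DMEM with 1% FBS. Well GFP was summed per cell; Activity was normalised to unstimulated and stimulated DMSO wells, then concentration-response fitting.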
Active calls of the source: *; i = inactive; ? = inconclusive; . = no result given; ! = a repeat was not active; [ ] = dose if it differs, or a comment. Most compounds without a hit are left out; they make up all but 19% or so of the library. Unless noted, calls come from the whole dose curve; as a rule, active = well fitted curve in the direction sought with a large enough effect; inconclusive = small, poorly fitted or top-dose-only effect, or another doubt; inactive = no such curve, though single readings can be large; an effect the other way counts as inactive or inconclusive.

SMILES	DT40 TDP1 no CPT	TDP1 cell CPT	TDP1 inh	IL-1B inflam inh	HepG2 viability	TGFb inhibitor
O=C(CN1CCN(S(=O)(=O)c2ccccc2)CC1)NCCc1ccccc1	-13.1%	-3.7%	4.0%	i	25.1%	-4.7%
CC(C)(C)C1=CC(=O)C(N2CCOCC2)=CC1=O	20.6µM*	7.31µM*	5.3%	35.3	-1.3%	1.1%
CCN(C(=S)Nc1ccccc1F)C1CCCCC1	23.1µM*	?	-4.3%	-7.8	0.4%	-24.1%
Cn1c(=O)c2c(nc(N3CCOCC3)n2Cc2ccccc2)n(C)c1=O	25.9µM*	?	.	.	-2.1%	-0.8%
CC(OC(=O)/C(C#N)=C/c1ccc(N(C)C)cc1)C(=O)N(C)Cc1ccccc1 (centres undefined)	11.6µM*	?	1.8%	10.0	-21.2%	-0.4%
CNc1ccc(Br)cc(C(=O)/C=C/c2ccc(OC)cc2OC)c1=O	14.6µM*	9.2µM*	.	?	-2.8%	?
FC(F)Sc1ccc(NC(=S)NC2CCCC2)cc1	16.4µM*	?	0.5%	-3.0	-20.7%	-56.2%
CCOC(=O)c1[nH]c(C(=O)O)c(OC(=O)CC)c1C	2.5%	25.2%	-1.3%	30.6	-6.7%	1.3%
N=c1c2c(-c3ccccc3)c(-c3ccccc3)n(Cc3ccco3)c2ncn1CCCN1CCOCC1	3.66µM*	?	5.5%	-96.3*	-40.6%	?
Cc1cc(C)c2cc(CN(CCCN(C)C)C(=S)NCc3ccccc3)c(=O)[nH]c2c1	?	20.6µM*	3.7%	-73.3*	2.3%	-14.8%
O=C(NCc1cccc(Cl)c1)c1cnc(N2CCCCC2)c2ccccc12	25.9µM*	16.4µM*	-4.4%	.	-29.4%	?
COc1ccc(OC)c(-c2cc(-c3cccnc3)nc(N)c2C#N)c1	0.92µM*	0.92µM*	0.0%	15.8	15.0%	13.0%
Clc1ccccc1-c1nnc(-c2ccccc2Cl)o1	-11.7%	0.7%	-6.2%	-10.7	-16.6%	-21.9%
CCn1c(C(=O)N2CCC(C(=O)NCCCOC)CC2)cc2sccc21	-11.7%	-21.0%	6.8%	.	-51.8%	?
CCC(C(=O)Nc1cc(-c2cn3cccnc3n2)ccc1C)c1ccccc1 (centres undefined)	-24.7%	-30.0%	5.5%	.	-17.2%	-13.6%
CC(C)N(Cc1ccccc1)C(=O)COC(=O)C1CCN(c2ccc(C(F)(F)F)cn2)CC1	18.4µM*	16.4µM*	9.3%	5.7	-45.5%	5.0%
CC(=O)C1=C(C)NC(SCc2cccc([N+](=O)[O-])c2)=C(C#N)C1c1ccco1 (centres undefined)	?	?	8.6%	-65.8*	-29.3%	-11.2%
CCOC(=O)c1ccc(-n2c(O)c(/C=N/NC(=O)C3COc4ccccc4O3)c3ccccc3c2=O)cc1 (centres undefined)	?	?	10.8%	35.9	-42.1%	8.91µM*
Cc1cccc(NC(=O)CS(=O)(=O)c2cn(CC(=O)N3CCOCC3)c3ccccc23)c1	2.31µM*	0.517µM*	0.0%	-17.7	25.4%	13.6%
Cc1ccc(NC(=O)C(=O)NCC(c2cccnc2)N2CCN(C)CC2)cc1F (centres undefined)	-22.9%	-23.9%	3.9%	.	-24.5%	8.7%
C#CCOCCOCCOCCNc1nc(N2CCOCC2)nc(N2CCN(C(=O)[C@H](Cc3cc4ccccc4[nH]3)n3cc([C@@H](N)C(C)CC)nn3)CC2)n1 (some centres undefined)	-26.1%	-7.4%	0.0%	?	-16.1%	-2.9%
CS(=O)(=O)c1nc(-c2ccc(F)cc2)cc(C(F)(F)F)n1	1.84µM*	1.3µM*	-1.2%	-103.0*	11.2µM*	?
O=[N+]([O-])c1ccc(CNc2ccc(F)cc2)s1	?	-14.0%	8.3%	-85.0*	-15.3%	-21.8%
O=C(Cn1ncc2c(=O)oc3ccccc3c21)NCc1ccc(Cl)cc1	-5.9%	-1.0%	1.3%	.	6.1%	-2.3%
OB(O)c1cc2ccccc2o1	-16.1%	-8.9%	.	.	-19.6%	1.9%
SMILES	DT40 TDP1 no CPT	TDP1 cell CPT	TDP1 inh	IL-1B inflam inh	HepG2 viability	TGFb inhibitor
Cc1cccc(N=C2NN=C(c3ccc4c(c3)OCCO4)CS2)c1	-12.1%	-8.5%	5.4%	-3.1	-25.1%	-1.4%
COc1ccc(N(C)S(=O)(=O)c2ccc3c(c2)CCN3C(=O)C2CC2)c(OC)c1	18.4µM*	16.4µM*	4.6%	5.8	-21.1%	-0.9%
O=C(NNC(=O)c1ccccn1)c1cccc([N+](=O)[O-])c1	16.4µM*	16.4µM*	5.8%	108.0	-1.5%	-3.6%
CCOc1ccccc1CNC(=O)C1CCN(Cc2cc3ccccc3n2Cc2ccccc2)CC1	16.4µM*	?	2.5%	.	-3.4%	-0.3%
CCN(CC)CCCNC(=O)c1cc(-c2ccc3c(c2)OCO3)on1	-10.3%	0.4%	.	-2.4	0.7%	-11.6%
Cn1c(=O)c2c(nc(N3CCOCC3)n2CC(=O)c2ccccc2)n(C)c1=O	.	.	1.0%	.	.	.
O=C(Nc1cccc(Cl)c1)Nc1ccccc1OCc1cc(=O)n2ccccc2n1	-22.2%	0.3%	2.7%	.	-16.5%	-8.8%
CCN1CCCC1CNC(=O)c1cnn(-c2nccc(-c3cccs3)n2)c1C1CC1 (centres undefined)	-12.5%	6.3%[9.04 µM]	.	.	.	.
CCN(CC)C(=O)Cn1cc(SCC(=O)Nc2cccc(F)c2)c2ccccc21	-13.3%	-5.6%	5.1%	.	-11.6%	0.0%
O=C(Nc1ccccc1)C1CCCN(C(=O)c2ccc(Cl)cc2)C1 (centres undefined)	?	?	0.6%	0.0	-14.2%	-18.2%
